# Test results from PubChem BioAssay AID588458 (Sanford-Burnham Center for Chemical Genomics, 2011).
# Among all 360,000 compounds or so, about 3,000 (0.83%) were called active. The full list was thinned out, with actives kept by preference. Unmarked numbers belong to inactive results. Rule as the data show it: active = inhibition above about 50%; inactive = the rest.
# Molecular target: DNA (cytosine-5)-methyltransferase 1 (Homo sapiens) (UniProt P26358)
# Test: human DNMT1 methyltransferase inhibitors, primary screen, biochemical, molecular beacon, fluorescence, HinP1I cleavage, uHTS (AID 588458)
# Settings: at 10 µM, active compounds read high
# Chain of DNA (cytosine-5)-methyltransferase 1 (Homo sapiens) (P26358 504-1616 limits assumed): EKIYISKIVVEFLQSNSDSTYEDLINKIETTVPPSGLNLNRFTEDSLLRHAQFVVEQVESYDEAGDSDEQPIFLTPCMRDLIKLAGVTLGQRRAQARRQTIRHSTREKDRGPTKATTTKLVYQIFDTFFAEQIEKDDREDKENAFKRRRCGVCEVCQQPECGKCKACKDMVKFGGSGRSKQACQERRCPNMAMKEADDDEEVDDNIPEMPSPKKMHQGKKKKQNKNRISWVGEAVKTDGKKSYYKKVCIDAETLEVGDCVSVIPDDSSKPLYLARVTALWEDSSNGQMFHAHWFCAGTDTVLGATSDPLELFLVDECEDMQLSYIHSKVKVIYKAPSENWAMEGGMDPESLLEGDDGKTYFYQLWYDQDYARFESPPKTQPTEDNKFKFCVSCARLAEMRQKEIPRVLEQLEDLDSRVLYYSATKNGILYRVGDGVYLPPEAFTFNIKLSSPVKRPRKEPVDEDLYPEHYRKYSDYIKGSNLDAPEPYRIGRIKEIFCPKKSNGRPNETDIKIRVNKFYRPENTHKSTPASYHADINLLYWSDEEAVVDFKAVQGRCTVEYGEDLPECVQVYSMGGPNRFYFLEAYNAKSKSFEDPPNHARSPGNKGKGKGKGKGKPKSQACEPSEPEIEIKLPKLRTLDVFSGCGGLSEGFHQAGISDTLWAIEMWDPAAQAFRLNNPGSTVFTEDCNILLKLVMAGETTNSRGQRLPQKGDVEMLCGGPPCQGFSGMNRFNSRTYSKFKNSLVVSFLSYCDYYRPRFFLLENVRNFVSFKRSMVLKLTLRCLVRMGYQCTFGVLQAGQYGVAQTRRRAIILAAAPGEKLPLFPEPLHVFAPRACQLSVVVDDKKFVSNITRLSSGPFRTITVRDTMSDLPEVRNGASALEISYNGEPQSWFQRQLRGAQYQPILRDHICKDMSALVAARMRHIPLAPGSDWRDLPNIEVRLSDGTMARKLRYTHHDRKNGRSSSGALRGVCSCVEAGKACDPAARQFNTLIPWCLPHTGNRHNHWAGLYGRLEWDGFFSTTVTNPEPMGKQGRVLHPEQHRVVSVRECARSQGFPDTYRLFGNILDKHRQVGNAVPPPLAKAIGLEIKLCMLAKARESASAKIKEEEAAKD
row,SMILES,inhibition (reported as % activation of signal)
1,OC[C@H]1O[C@@H](c2nc(-c3nc(-c4ccc(F)cc4)no3)cs2)[C@H](O)[C@@H](O)[C@H]1O,0.63%
2,CC1CN(C(=O)c2cccc(NS(=O)(=O)c3ccc(Br)cc3)c2)CC(C)O1 (stereo not given),6.97%
3,CCC(=O)Nc1ccc(C(=O)NNC(=O)c2ccc(Cl)cc2)cc1,-1.31%
4,O=C(Nc1ccc(C(=O)NCc2ccccc2Cl)cc1)C1=CSCCO1,-10.3%
5,COc1cc(C2C(N3C(=O)c4ccccc4C3=O)C(=O)N2c2ccc(C)c(C)c2)cc(OC)c1OC (stereo not given),-2.9%
6,COc1ccc(/C=C/C(=O)OCC(=O)N2CCN(S(=O)(=O)c3ccc(C)cc3C)CC2)cc1OC,-0.56%
7,CN(C)CC(C)(C)CNC(=O)c1cc(Br)cc(Br)c1O,-5.18%
8,Clc1cc(NC2CCCCC2)ncn1,1.17%
9,O=C(NCCCN1CCOCC1)c1ccccc1NS(=O)(=O)c1ccc(F)cc1,0.01%
10,O=C(COC(=O)c1ccccc1)Nc1ccccc1Sc1ccccc1,0.84%
11,CC(=O)[C@@]12O[C@@H]1C[C@H]1[C@@H]3CC[C@H]4C[C@@H](O)CC[C@]4(C)[C@H]3CC[C@@]12C,1%
12,COc1ccc(S(=O)(=O)N2CCC(C(=O)NCCC(=O)Nc3ccccc3OC)CC2)cc1,3.13%
13,c1ccc2cc3c(NCCN4CCOCC4)ccnc3cc2c1,54.4% (active)
14,O=C(NNc1ccccn1)c1ccc(Cl)nc1,80.7% (active)
15,CC1CCN(C2=NC(=O)/C(=C/c3cn[nH]c3-c3ccccc3)S2)CC1,-3.21%
16,O=C(CCSCCc1ccccn1)Nc1nccs1,-3.62%
17,COC(=O)c1ccc(COc2ccc(/C=C/C(=O)c3ccc(OC)c(CSCC(=O)O)c3)cc2OC)cc1,11.9%
18,Cc1cc(=O)oc(C)c1C(=O)NC1CC(C)(C)NC(C)(C)C1,4.08%
19,CSc1ccccc1NC(=O)C(C)N1C(=O)c2ccccc2S1(=O)=O (stereo not given),-0.34%
20,CC(C)(C(=O)N1CCC1(C)C(=O)NS(=O)(=O)c1ccc(Br)cc1)c1ccccc1 (stereo not given),1.25%
21,O=C(COC(=O)c1cc(=O)[nH]c2ccccc12)Nc1nc(-c2cccc(Br)c2)cs1,-21.4%
22,CCCCC(=O)N(c1ccc(OC)cc1)C1C=CS(=O)(=O)C1 (stereo not given),-1.75%
23,COc1ccc(C(=O)N2CCN(c3ccc(C(C)=O)cc3F)CC2)cc1S(=O)(=O)NC1CC1,3.83%
24,CC(C)(C)C1C/C(=C/c2ccco2)C(=O)/C(=C/c2ccco2)C1 (stereo not given),95.9% (active)
25,O=C(Cn1nnc(-c2ccccc2)n1)N/N=C/c1ccc(-c2ccc(Cl)cc2)o1,59.9% (active)

row,SMILES,inhibition (reported as % activation of signal)
1,O=C(CCN1C(=O)C2C3CCC(C3)C2C1=O)Nc1ccc(Cl)cc1Cl (stereo not given),-0.32%
2,O=S(=O)(NCCc1ccc(Cl)cc1)c1cccs1,-0.79%
3,CC1(C(=O)NS(=O)(=O)c2ccccc2)CCN1C(=O)Cc1ccc(-c2ccccc2)cc1 (stereo not given),3.68%
4,O=C(COC(=O)CCc1c[nH]c2ccccc12)Nc1cccc(Cl)c1,-4.28%
5,CCC/C=C(\CCC)C(NC(=O)Cc1ccccc1)c1ccc(C(=O)OC)cc1 (stereo not given),64.2% (active)
6,COc1ccc(C)cc1N(C(=O)Cn1nnc(-c2ccc(C)o2)n1)C(C(=O)NC1CCCC1)c1ccncc1 (stereo not given),0.4%
7,CCOc1ccccc1NC(=S)C(=C([O-])c1ccc2c(c1)OCCO2)[n+]1ccc(CC)cc1,-14.6%
8,CC(C)Oc1ccc(CC(=O)NNC(=S)Nc2ccc(Br)cc2)cc1,-8.54%
9,c1coc(-c2nc3nc4ccccc4n3nc2-c2ccco2)c1,86.2% (active)
10,CCOc1ccc(CN2CCC(n3nccc3NC(=O)C3CC3)CC2)cc1CO,55.5% (active)
11,CCCCNc1c(-c2cccc(Sc3ccc(OC)cc3)c2)nc2ccccn12,-24.9%
12,C=CCN1CCN(C(=O)CCCc2ccccc2)CC1,0.85%
13,NC(CSC(c1ccccc1)(c1ccccc1)c1ccc(-c2ccccc2)cc1)C(=O)O (stereo not given),89% (active)
14,CCOC1=C2[C@H]([C@H]3C(=O)N(c4ccccc4)C(=O)[C@H]3C1)[C@@H](c1ccccc1)N(S(=O)(=O)c1ccc(C)cc1)[C@H]2c1ccccc1,0.54%
15,CC(NC(=O)COc1ccc(-c2ccccc2)cc1)C1CCCO1 (stereo not given),-1.92%
16,NC1=CC(=O)C(=O)c2cccnc21,100% (active)
17,CN(C)S(=O)(=O)N1CCN(c2ccc([N+](=O)[O-])cc2)CC1,-0.57%
18,CC1CCCCN1C(=O)CCS(=O)(=O)Cc1ccccc1 (stereo not given),-2.02%
19,CCC(C)OC(=O)C(C)Oc1ccc(-c2ccccc2)cc1 (stereo not given),-3.17%
20,CC(C)(C)NC(=O)COC(=O)c1cc(Cl)ccc1[N+](=O)[O-],6.7%
21,Nc1cccc(-c2cncc(N3CCN(Cc4ccccn4)CC3)n2)c1,-1.68%
22,COc1ccc(NC(=O)COc2ccc(C(=O)OCC(=O)N(C)C3CCS(=O)(=O)C3)cc2OC)cc1 (stereo not given),8.48%
23,CCc1ccc(C(=O)C(C)OC(=O)CN2C(=O)NC3(CCCC3)C2=O)cc1 (stereo not given),3.64%
24,O=c1[nH]c(/C=C\c2cccc(C(F)(F)F)c2)nc(O)c1[N+](=O)[O-],4.66%
25,CCCCNC(=O)CCn1c(=O)c2ccccc2n(Cc2cc(C)ccc2C)c1=O,55.4% (active)

row,SMILES,inhibition (reported as % activation of signal)
1,COc1ccc(CCNC(=O)CC2SC(=Nc3cc(C)cc(C)c3)NC2=O)cc1OC (stereo not given),1.89%
2,CCN(C(=O)CSc1nc(N)cc(=O)[nH]1)C1CCS(=O)(=O)C1 (stereo not given),84.1% (active)
3,COC(=O)c1ccc(C(NC(=O)OCc2ccccc2)/C(F)=C/[C@@H](C)C(=O)O)cc1 (stereo not given in full),2.04%
4,COc1ccc(Cl)cc1NC(=O)CN(C)C(=O)c1cn(-c2ccccc2)nc1-c1cccs1,-24.5%
5,Cc1ccc(C(=O)NNc2ncnc3ccccc23)cc1,2.1%
6,COc1ccc(Cc2nnc(NC(=O)Cc3cccs3)s2)cc1,113% (active)
7,C=C(Br)CN1CCN(CC(=C)Br)CC1,1.67%
8,CC1CCCCC1NC(=O)c1cc(=O)[nH]c2ccccc12 (stereo not given),3.02%
9,O=C(CCN1CCc2ccccc2C(O)(c2ccccc2)C1)c1ccc2c(c1)OCCO2 (stereo not given),-2.82%
10,COc1ccc2sc(-c3ccc(S(C)(=O)=O)cc3)c(-c3ccc(C(N)=O)cc3)c2c1,86.5% (active)
11,COc1ccc(NC(=O)Cn2c(-c3ccc(OC)cc3)cn(-c3ccc(C)cc3)c2=O)cc1,-10.9%
12,NC(=O)C1CCCN(CC(=O)N2CCN(c3ccccc3)CC2)C1 (stereo not given),1.67%
13,CCn1ccnc1CNC(=O)CC1C(=O)NCCN1Cc1ccc(F)cc1Cl (stereo not given),-0.81%
14,COc1cccc(C(=O)Nc2ccc(N3CCCC3)cc2)c1,91.3% (active)
15,CC(C)(C)NC(=O)CN(Cc1cccs1)C(=O)CNS(=O)(=O)c1ccccc1,-3.38%
16,O=C1N[C@@H](Cc2ccccc2)C(=O)N2[C@@H]3N(S(=O)(=O)c4ccc(F)cc4)c4ccccc4[C@]3(Br)C[C@@H]12,-4.71%
17,O=C1NCC(Nc2ccccc2)C(=O)N1 (stereo not given),0.4%
18,CC(=O)OC[C@@H]1CN(Cc2ccccc2)C[C@H](n2cnc3c(NCc4ccco4)ncnc32)O1,-4.87%
19,O/N=C1\CC2(Cc3nonc31)OCCO2,77.1% (active)
20,COc1cccc(N2CCN(C(=O)C3CCCN(S(=O)(=O)c4cnc[nH]4)C3)CC2)c1 (stereo not given),-15.4%
21,O=C(O)C(c1ccccc1)N1C(=O)/C(=C\c2ccc(-c3cccc(Cl)c3)o2)SC1=S (stereo not given),79.8% (active)
22,Cc1csc(OCC(=O)Nc2ccc(C)c(C)c2)n1,-0.47%
23,O=S(=O)(Nc1n[nH]c(C(F)(F)F)n1)c1ccccc1,-0.37%
24,Cc1ccc(OCc2nnc(SC3CCc4ccccc4C3=O)n2C)cc1 (stereo not given),-0.48%
25,Cc1ccc(-n2c(=O)cc(N3CCN(Cc4ccccc4)CC3)[nH]c2=O)cc1,-5.41%
